# Data as given in the supplement of paper PMC8728848.
# Shown is part of a subset that was picked to be rich in the strongest signals.
# B1: CRT-1 (Homo sapiens), P27797 (protein)
# chain: MLLSVPLLLGLLGLAVAEPAVYFKEQFLDGDGWTSRWIESKHKSDFGKFVLSSGKFYGDEEKDKGLQTSQDARFYALSASFEPFSNKGQTLVVQFTVKHEQNIDCGGGYVKLFPNSLDQTDMHGDSEYNIMFGPDICGPGTKKVHVIFNYKGKNVLINKDIRCKDDEFTHLYTLIVRPDNTYEVKIDNSQVESGSLEDDWDFLPPKKIKDPDASKPEDWDERAKIDDPTDSKPEDWDKPEHIPDPDAKKPEDWDEEMDGEWEPPVIQNPEYKGEWKPRQIDNPDYKGTWIHPEIDNPEYSPDPSIYAYDNFGVLGLDLWQVKSGTIFDNFLITNDEAYAEEFGNETWGVTKAAEKQMKDKQDEEQRLKEEEEDKKRKEEEEAEDKEDDEDKDEDEEDEEDKEEDEEEDVPGQAKDEL
# Legend:
# Test in all cases: glycan array binding signal (z-score within array); higher = stronger binding
# Settings in all cases: glycan notation: IUPAC condensed, linker removed
# [1] = target: Fuc(a1-2)Gal(b1-4)Fuc(a1-3)]GlcNAc(b1-2)Man(a1-3)[Fuc(a1-2)Gal(b1-4)[Fuc(a1-3)]GlcNAc(b1-2)Man(a1-6)]Man(b1-4)GlcNAc(b1-4)GlcNAc
# Procedure, shortened: (§1)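 Glycan array data were curated from 3228 arrays in the Consortium for Functional Glycomics database and kept only where the protein sequence was available. Glycan names were converted to IUPAC-condensed notation, and columns mapping to the same glycan were averaged. The binding signal is a within-array Z-score, averaged across arrays of the same protein sequence at different concentrations or buffers and across linkers. Negative Z-scores can be read as non-binding.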
# [2] = target: Fuc(a1-2)Gal(b1-4)GlcNAc(b1-3)[Fuc(a1-3)[Gal(b1-4)]GlcNAc(b1-6)]Gal(b1-4)Glc
# Procedure, shortened: as §1
# [3] = target: Fuc(a1-2)Gal(b1-4)[Fuc(a1-3)]GlcNAc(b1-2)Man(a1-3)[Fuc(a1-2)Gal(b1-4)[Fuc(a1-3)]GlcNAc(b1-2)Man(a1-6)]Man(b1-4)GlcNAc(b1-4)GlcNAc
# Procedure, shortened: as §1
# [4] = target: Fuc(a1-2)Gal6S(b1-3)GlcNAc6S
# Procedure, shortened: as §1
# [5] = target: Fuc(a1-2)[Gal(a1-3)]Gal(b1-3)GlcNAc(b1-3)GalNAc
# Procedure, shortened: as §1
# [6] = target: Fuc(a1-2)[Gal(a1-3)]Gal(b1-4)[Fuc(a1-3)]Glc
# Procedure, shortened: as §1
# [7] = target: Fuc(a1-2)[GalNAc(a1-3)]Gal(b1-4)GlcNAc
# Procedure, shortened: as §1
# [8] = target: Fuc(a1-2)[GalNAc(a1-3)]Gal(b1-4)GlcNAc(b1-2)Man(a1-3)[Fuc(a1-2)[GalNAc(a1-3)]Gal(b1-4)GlcNAc(b1-2)Man(a1-6)]Man(b1-4)GlcNAc(b1-4)GlcNAc
# Procedure, shortened: as §1
# [9] = target: Fuc(a1-3)GlcNAc
# Procedure, shortened: as §1
# [10] = target: Fuc(a1-3)[Gal3S(b1-4)]GlcNAc
# Procedure, shortened: as §1
# [11] = target: Fuc(a1-3)[Gal3S(b1-4)]GlcNAc6S
# Procedure, shortened: as §1
# [12] = target: Gal(a1-3)Gal(b1-3)GlcNAc
# Procedure, shortened: as §1
# [13] = target: Gal(a1-3)Gal(b1-3)[Fuc(a1-4)]GlcNAc(b1-2)Man(a1-3)[Gal(a1-3)Gal(b1-3)[Fuc(a1-4)]GlcNAc(b1-2)Man(a1-6)]Man(b1-4)GlcNAc(b1-4)GlcNAc
# Procedure, shortened: as §1
# [14] = target: Gal(a1-3)Gal(b1-4)GlcNAc(b1-2)Man
# Procedure, shortened: as §1
# [15] = target: Gal(a1-3)[Gal(a1-4)]Gal(b1-4)GlcNAc
# Procedure, shortened: as §1
# [16] = target: Gal(a1-4)Gal(b1-4)GlcNAc(b1-2)Man(a1-3)[Gal(a1-4)Gal(b1-4)GlcNAc(b1-2)Man(a1-6)]Man(b1-4)GlcNAc(b1-4)GlcNAc
# Procedure, shortened: as §1
# [17] = target: Gal(b1-3)GlcNAc
# Procedure, shortened: as §1
# [18] = target: Gal(b1-3)GlcNAc(b1-2)Man(a1-3)[Gal(b1-3)GlcNAc(b1-2)Man(a1-6)]Man(b1-4)GlcNAc(b1-4)[Fuc(a1-6)]GlcNAc
# Procedure, shortened: as §1
# [19] = target: Gal(b1-3)GlcNAc6S
# Procedure, shortened: as §1
# [20] = target: Gal(b1-3)[Fuc(a1-4)]GlcNAc(b1-2)Man(a1-3)[Gal(b1-3)[Fuc(a1-4)]GlcNAc(b1-2)Man(a1-6)]Man(b1-4)GlcNAc(b1-4)GlcNAc
# Procedure, shortened: as §1
# [21] = target: Gal(b1-4)Gal
# Procedure, shortened: as §1
# [22] = target: Gal(b1-4)GlcNAc(b1-3)Gal(b1-3)GlcNAc
# Procedure, shortened: as §1
# [23] = target: Gal(b1-4)GlcNAc(b1-3)Gal(b1-4)GlcNAc(b1-3)Gal(b1-4)GlcNAc(b1-3)Gal(b1-4)GlcNAc(b1-2)Man(a1-3)[Gal(b1-4)GlcNAc(b1-3)Gal(b1-4)GlcNAc(b1-3)Gal(b1-4)GlcNAc(b1-3)Gal(b1-4)GlcNAc(b1-2)Man(a1-6)]Man(b1-4)GlcNAc(b1-4)[Fuc(a1-6)]GlcNAc
# Procedure, shortened: as §1
# [24] = target: Gal(b1-4)GlcNAc(b1-3)Gal(b1-4)GlcNAc(b1-3)Gal(b1-4)GlcNAc(b1-3)Gal(b1-4)GlcNAc(b1-3)Gal(b1-4)GlcNAc(b1-2)Man(a1-3)[Gal(b1-4)GlcNAc(b1-3)Gal(b1-4)GlcNAc(b1-3)Gal(b1-4)GlcNAc(b1-3)Gal(b1-4)GlcNAc(b1-3)Gal(b1-4)GlcNAc(b1-2)Man(a1-6)]Man(b1-4)GlcNAc(b1-4)GlcNAc
# Procedure, shortened: as §1
# [25] = target: Gal(b1-4)GlcNAc(b1-3)[Gal(b1-4)GlcNAc(b1-6)]Gal(b1-4)GlcNAc
# Procedure, shortened: as §1
# [26] = target: Gal(b1-4)GlcNAc(b1-3)[Gal(b1-4)GlcNAc(b1-6)]GalNAc
# Procedure, shortened: as §1
# [27] = target: Gal3S(b1-3)GalNAc
# Procedure, shortened: as §1
# [28] = target: Gal3S(b1-4)GlcNAc6S
# Procedure, shortened: as §1
# [29] = target: Gal6S(b1-4)Glc
# Procedure, shortened: as §1
# [30] = target: Gal6S(b1-4)GlcNAc
# Procedure, shortened: as §1
# [31] = target: GalNAc(b1-3)Gal(a1-4)Gal(b1-4)GlcNAc(b1-3)Gal(b1-4)Glc
# Procedure, shortened: as §1
# [32] = target: GalNAc(b1-3)GlcNAc
# Procedure, shortened: as §1
# [33] = target: GalNAc(b1-6)GalNAc
# Procedure, shortened: as §1
# [34] = target: Glc(a1-6)Glc(a1-6)Glc(a1-6)Glc
# Procedure, shortened: as §1
# [35] = target: GlcNAc(a1-4)Gal(b1-4)GlcNAc(b1-3)Gal(b1-4)[Fuc(a1-3)]GlcNAc(b1-3)Gal(b1-4)[Fuc(a1-3)]GlcNAc
# Procedure, shortened: as §1
# [36] = target: GlcNAc(a1-6)Gal(b1-4)GlcNAc
# Procedure, shortened: as §1
# [37] = target: GlcNAc(b1-3)Gal(b1-4)GlcNAc(b1-2)[GlcNAc(b1-3)Gal(b1-4)GlcNAc(b1-6)]Man(a1-6)[GlcNAc(b1-3)Gal(b1-4)GlcNAc(b1-2)Man(a1-3)]Man(b1-4)GlcNAc(b1-4)GlcNAc
# Procedure, shortened: as §1
# [38] = target: GlcNAc(b1-3)Gal(b1-4)GlcNAc(b1-3)Gal(b1-4)GlcNAc(b1-2)Man(a1-3)[GlcNAc(b1-3)Gal(b1-4)GlcNAc(b1-3)Gal(b1-4)GlcNAc(b1-2)Man(a1-6)]Man(b1-4)GlcNAc(b1-4)[Fuc(a1-6)]GlcNAc
# Procedure, shortened: as §1
# [39] = target: GlcNAc(b1-3)Gal(b1-4)GlcNAc(b1-3)Gal(b1-4)GlcNAc(b1-3)Gal(b1-4)GlcNAc(b1-3)Gal(b1-4)GlcNAc(b1-2)Man(a1-3)[GlcNAc(b1-3)Gal(b1-4)GlcNAc(b1-3)Gal(b1-4)GlcNAc(b1-3)Gal(b1-4)GlcNAc(b1-3)Gal(b1-4)GlcNAc(b1-2)Man(a1-6)]Man(b1-4)GlcNAc(b1-4)GlcNAc
# Procedure, shortened: as §1
# [40] = target: GlcNAc(b1-3)Man
# Procedure, shortened: as §1
# [41] = target: Neu5Ac(a2-3)Gal(b1-3)GlcNAc(b1-2)[Neu5Ac(a2-3)Gal(b1-3)GlcNAc(b1-4)]Man(a1-6)[Neu5Ac(a2-3)Gal(b1-3)GlcNAc(b1-2)Man(a1-3)]Man(b1-4)GlcNAc(b1-4)GlcNAc
# Procedure, shortened: as §1
# [42] = target: Neu5Ac(a2-3)Gal(b1-4)GlcNAc(b1-6)[Neu5Ac(a2-3)Gal(b1-3)]GalNAc
# Procedure, shortened: as §1
# [43] = target: Neu5Ac(a2-3)Gal(b1-4)[Fuc(a1-3)]GlcNAc(b1-3)Gal(b1-4)GlcNAc
# Procedure, shortened: as §1
# [44] = target: Neu5Ac(a2-3)[GalNAc(b1-4)]Gal(b1-4)GlcNAc(b1-3)GalNAc
# Procedure, shortened: as §1
# [45] = target: Neu5Ac(a2-6)Gal(b1-4)GlcNAc(b1-2)Man(a1-3)[GlcNAc(b1-2)Man(b1-4)GlcNAc(b1-2)Man(a1-6)]Man(b1-4)GlcNAc(b1-4)GlcNAc
# Procedure, shortened: as §1
# [46] = target: Neu5Ac(a2-6)Gal(b1-4)GlcNAc(b1-2)Man(a1-3)[Man(a1-6)]Man(b1-4)GlcNAc(b1-4)GlcNAc
# Procedure, shortened: as §1
# [47] = target: Neu5Ac(a2-6)Gal(b1-4)GlcNAc(b1-2)Man(a1-3)[Neu5Ac(a2-6)Gal(b1-4)GlcNAc(b1-2)Man(a1-6)]Man(b1-4)GlcNAc(b1-4)GlcNAc
# Procedure, shortened: as §1
# [48] = target: Neu5Ac(a2-6)Gal(b1-4)GlcNAc(b1-3)Gal(b1-4)GlcNAc(b1-3)Gal(b1-4)GlcNAc(b1-2)Man(a1-3)[Neu5Ac(a2-6)Gal(b1-4)GlcNAc(b1-3)Gal(b1-4)GlcNAc(b1-3)Gal(b1-4)GlcNAc(b1-2)Man(a1-6)]GalNAc
# Procedure, shortened: as §1
# [49] = target: Neu5Ac(a2-6)Gal(b1-4)GlcNAc(b1-3)Gal(b1-4)GlcNAc(b1-3)GalNAc
# Procedure, shortened: as §1
# [50] = target: Neu5Ac(a2-6)GalNAc
# Procedure, shortened: as §1
# [51] = target: Neu5Ac(a2-8)Neu5Gc(a2-3)Gal(b1-4)GlcNAc
# Procedure, shortened: as §1
# [52] = target: Neu5Gc(a2-3)Gal(b1-3)GlcNAc
# Procedure, shortened: as §1
# [53] = target: Neu5Gc(a2-8)Neu5Gc(a2-3)Gal(b1-4)GlcNAc
# Procedure, shortened: as §1
binder,measurement,setting,value
B1,glycan array binding signal (z-score),[1],1.49
same,glycan array binding signal (z-score),[2],0.038
same,glycan array binding signal (z-score),[3],2.15
same,glycan array binding signal (z-score),[4],0.305
same,glycan array binding signal (z-score),[5],-0.073
same,glycan array binding signal (z-score),[6],-0.424
same,glycan array binding signal (z-score),[7],-0.467
same,glycan array binding signal (z-score),[8],0.117
same,glycan array binding signal (z-score),[9],2.63
same,glycan array binding signal (z-score),[10],0.572
same,glycan array binding signal (z-score),[11],0.146
same,glycan array binding signal (z-score),[12],-0.43
same,glycan array binding signal (z-score),[13],0.078
same,glycan array binding signal (z-score),[14],-0.279
same,glycan array binding signal (z-score),[15],0.255
same,glycan array binding signal (z-score),[16],-0.021
same,glycan array binding signal (z-score),[17],-0.063
same,glycan array binding signal (z-score),[18],0.223
same,glycan array binding signal (z-score),[19],0.611
same,glycan array binding signal (z-score),[20],2.33
same,glycan array binding signal (z-score),[21],-0.253
same,glycan array binding signal (z-score),[22],-0.342
same,glycan array binding signal (z-score),[23],1.79
same,glycan array binding signal (z-score),[24],1.75
same,glycan array binding signal (z-score),[25],0.487
same,glycan array binding signal (z-score),[26],-0.095
same,glycan array binding signal (z-score),[27],-0.188
same,glycan array binding signal (z-score),[28],-0.498
same,glycan array binding signal (z-score),[29],-0.297
same,glycan array binding signal (z-score),[30],-0.673
same,glycan array binding signal (z-score),[31],0.488
same,glycan array binding signal (z-score),[32],0.853
same,glycan array binding signal (z-score),[33],0.544
same,glycan array binding signal (z-score),[34],0.137
same,glycan array binding signal (z-score),[35],1.95
same,glycan array binding signal (z-score),[36],-0.513
same,glycan array binding signal (z-score),[37],2.14
same,glycan array binding signal (z-score),[38],1.91
same,glycan array binding signal (z-score),[39],0.27
same,glycan array binding signal (z-score),[40],0.915
same,glycan array binding signal (z-score),[41],-0.396
same,glycan array binding signal (z-score),[42],-0.461
same,glycan array binding signal (z-score),[43],0.745
same,glycan array binding signal (z-score),[44],-0.233
same,glycan array binding signal (z-score),[45],12.5
same,glycan array binding signal (z-score),[46],0.357
same,glycan array binding signal (z-score),[47],2.53
same,glycan array binding signal (z-score),[48],1.9
same,glycan array binding signal (z-score),[49],-1.62
same,glycan array binding signal (z-score),[50],0.869
same,glycan array binding signal (z-score),[51],-0.349
same,glycan array binding signal (z-score),[52],-0.645
same,glycan array binding signal (z-score),[53],-0.33
